Laboratory results published in PubChem BioAssay AID598 (SRMLSC, 2007).
Hit rate of the full screen: of about 85,000 compounds, about 5,100 (6%) were called active.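 Rule for the calls: active = viability at or below 40%; inactive = viability above 40%.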 For the sample, actives were picked, then their nearest neighbours and some compounds at random.

Test: H69AR cell viability reduction – human, 86K library, primary screen (AID 598);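 note: multidrug resistant small cell line overexpressing MRP-1 efflux transporter; 100% = mean luminescence of untreated control wells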
Details: H69AR lung tumor viability, ATP luminescence, 72 h; at 10 µM; stronger effect = lower value

Row | SMILES | viability
1 | CCCC(=O)Nc1ccc(Cl)c(NC(=O)c2ccc(Br)o2)c1 | 28.2% (active)
2 | CCNc1nc(NC(C)C)nc(OCCOC(=O)c2ccccc2)n1 | 83.5% (inactive)
3 | CCOC(=O)c1ccccc1NS(=O)(=O)c1ccc(OC)cc1 | 18.2% (active)
4 | O=C(/C=C/c1ccc(Cl)cc1Cl)c1cccnc1 | 0.85% (active)
5 | CC(=O)NC1=NN(C(C)=O)C(C)(c2ccc(Cl)s2)S1 (centres undefined) | 17.3% (active)
6 | N#Cc1c(N)nc2c3c(sc(=N)c2c1N)NC(=O)CC3c1ccccc1Cl (centres undefined) | 113% (inactive)
7 | O=C(CN1CCN(c2ncc(C(F)(F)F)cc2Cl)CC1)Nc1ccc2c(c1)OCO2 | 105% (inactive)
8 | O=C(OC1CCOC1=O)c1ccc(-c2nc3ccccc3s2)s1 (centres undefined) | 92.7% (inactive)
9 | Cc1ccc2c(Cl)c(C(=O)NCCCn3ccnc3)sc2c1 | 88.9% (inactive)
10 | Fc1ccc2nc(N3CCCCC3)sc2c1 | 90% (inactive)
11 | Fc1ccc2nc(Nc3nc4c(s3)CCCC4)sc2c1 | 36.1% (active)
12 | Cn1nc(-c2ccc(Cl)cc2)c2cc(C(=O)NCc3ccco3)sc21 | 68.1% (inactive)
13 | CCOC(=O)Nc1sc(C(=O)N(C)C)c(C)c1C(=O)OCC | 84.2% (inactive)
14 | CCCCc1nc(NCCN)c(C#N)c2c1CSC(C)(C)C2 | 1.08% (active)
15 | Cc1ccc(-c2noc(CSc3nnc(-c4ccncc4)n3-c3ccc(F)cc3)n2)cc1 | 27.9% (active)
16 | Cc1ccsc1C(C(=O)NC1CCCCC1)N(C(=O)Cc1cccs1)C1CC1 (centres undefined) | 25.5% (active)
17 | COc1ccc(NC(=O)c2cccc(NC(=O)c3ccco3)c2)c(OC)c1 | 88.5% (inactive)
18 | Cc1cccc(NC(=O)CN2C(=O)CNC2=O)c1 | 91.7% (inactive)
19 | Cc1cc(C(=O)Nc2c(C)n(C)n(-c3ccccc3)c2=O)cs1 | 110% (inactive)
20 | CCOC(=O)CN(Cc1ccc(OC)c(OC)c1)S(=O)(=O)c1ccc(OC)cc1 | 87.8% (inactive)
21 | CCOC(=O)c1sc(=S)n(-c2cccc(OC)c2)c1N | 97.3% (inactive)
22 | CC(N=Cc1nc(-c2ccccc2)oc1O)c1ccccc1 (centres undefined) | 94.3% (inactive)
23 | CC1=C/C(=N\OS(=O)(=O)c2ccccc2)C=CC1=O | 0.69% (active)
24 | Nc1c(C(=O)NCc2ccccc2)sc2nc3c(cc12)C(=O)CCC3 | 65.5% (inactive)

Row | SMILES | viability
25 | COC(=O)c1ccccc1NC(=O)CN(Cc1ccc(Cl)cc1)S(C)(=O)=O | 60.9% (inactive)
26 | O=C(COc1ccccc1)Nc1nonc1NC(=O)COc1ccccc1 | 93.3% (inactive)
27 | COc1ccccc1NC1=NC(c2ccc(Cl)cc2)N=C(N)N1 (centres undefined) | 19.5% (active)
28 | CCC(=O)NC(Nc1cc(C)ccn1)(C(F)(F)F)C(F)(F)F | 99% (inactive)
29 | O=S(=O)(O)c1nc2ccccc2n1Cc1ccc(Cl)cc1 | 86.1% (inactive)
30 | O=C(CN1C(=O)CC(c2ccccc2)=Nc2ccccc21)NC1CCCCC1 | 77.6% (inactive)
31 | CCOc1ccc(NC(=O)CN2CCN(CC(=O)Nc3ccc(OC)cc3)CC2)cc1 | 56.5% (inactive)
32 | Cc1ccc(F)c(NC(=O)CCc2ccccc2)c1 | 97.8% (inactive)
33 | CC(C)(C)c1ccc(C(=O)NCC(=O)OCN2C(=O)c3ccccc3C2=O)cc1 | 104% (inactive)
34 | CCOC(=O)N1CC=C2C(C#N)=C(N)C(C#N)(C#N)[C@H](c3cccs3)[C@H]2C1 | 61.6% (inactive)
35 | O=C(COc1ccc2ccccc2c1)N1CCN(C(=O)c2cccs2)CC1 | 74% (inactive)
36 | CCCCOC(=O)Cn1c(=O)n(CC(=O)OCCCC)c2cc(C)ccc21 | 99.5% (inactive)
37 | CCCCN(CC)CCCNC(=O)CS(=O)(=O)Cc1nc(-c2cccc(OC)c2)oc1C | 88.1% (inactive)
38 | Cc1cc(NC(=O)Nc2ccccc2)n(-c2ccccc2)n1 | 92.7% (inactive)
39 | CCOC(=O)C1=C(CN2CCc3ccccc32)NC(=O)NC1c1cccc([N+](=O)[O-])c1 (centres undefined) | 16.4% (active)
40 | CCN1CCN(Cc2c(O)ccc3c(=O)c(-c4ccc(OC)c(OC)c4)c(C(F)(F)F)oc23)CC1 | 104% (inactive)
41 | CCCc1noc2c1/C(=N\O)CCC2 | 111% (inactive)
42 | CCN1C(=O)/C(=C\N2CCOCC2)SC1=S | 86.2% (inactive)
43 | CC(=O)C1=C(C)NC(=O)NC1c1cc(Br)ccc1OCC#N (centres undefined) | 97.1% (inactive)
44 | O=C(COC(=O)C12CC3CC(CC(C3)C1)C2)NCc1ccco1 | 83.8% (inactive)
45 | CCCCOc1ccc(N(CC(=O)NCC2CCCO2)C(=O)CCC(=O)Nc2cc(C)ccn2)cc1 (centres undefined) | 102% (inactive)
46 | CCCC1(C(=O)OCC)NC(c2ccc(N(C)C)cc2)C2C(=O)N(c3ccc4c(c3)OCCO4)C(=O)C21 (centres undefined) | 80% (inactive)
47 | CCn1c(=O)cc(O)c2ccccc21 | 83.1% (inactive)
48 | CCC/C(O)=C1\C(=O)CC(C)(C)CC1=Nc1ccccc1OC | 28.2% (active)

Row | SMILES | viability
49 | Cc1nc2ccccc2c2oc(C(=O)NCC3CCCO3)cc12 (centres undefined) | 82.4% (inactive)
50 | Cn1c(COc2ccc(Cl)cc2)nc2ccccc2c1=O | 77.5% (inactive)
51 | COc1ccc(C)cc1N(C)C(=O)c1coc(=O)c2ccccc12 | 94.7% (inactive)
52 | O=C(O)CSc1nccn1-c1cccc(Cl)c1 | 88.9% (inactive)
53 | COc1cc(C(=O)Nc2nccs2)cc(OC)c1OC | 84.2% (inactive)
54 | Cc1ccc(N(CC(=O)Nc2cccc(N(C)S(C)(=O)=O)c2)S(C)(=O)=O)cc1 | 85.4% (inactive)
55 | CCCCn1c(SCc2ncc(-c3ccccc3)o2)nc2cc(S(N)(=O)=O)ccc21 | 14% (active)
56 | O=C(Cc1ccc(-n2c(=O)[nH]c3ccccc3c2=O)cc1)N1CCN(c2cccc(Cl)c2)CC1 | 89.4% (inactive)
57 | CS(=O)(=O)N(Cc1nc2sc3c(c2c(=O)[nH]1)CCCC3)C1CCCCC1 | 16.8% (active)
58 | CCCCN1C(=O)/C(=C2/C=CC=CN2C)SC1=S | 90.2% (inactive)
59 | Cc1cccc(C)c1NC(=O)CCCSc1nnc(-c2ccco2)n1-c1ccccc1 | 34.3% (active)
60 | CCC(=O)NC(Nc1nc2ccc(C)cc2s1)(C(=O)OC)C(F)(F)F (centres undefined) | 82.5% (inactive)
61 | COc1ccc(NC(=O)C(CC(C)C)NS(=O)(=O)c2ccc3c(c2)CCN3C(C)=O)cc1OC (centres undefined) | 90.6% (inactive)
62 | O=C1CCCC2=C1C(c1cccs1)n1nc(SCc3ccccc3)nc1N2 (centres undefined) | 28.9% (active)
63 | C=CCOC(=O)C1=C(C)NC(SCC(=O)OCC)=C(C#N)C1c1ccc(C)cc1 (centres undefined) | 61.6% (inactive)
64 | CCc1ccc2c(c1)C1(NN=C(c3ccccc3)S1)C(=O)N2 (centres undefined) | 15.2% (active)
65 | Cc1ccc(C2(C(F)(F)F)N=C3Sc4cc(C)cc(C)c4N3C(=O)N2)cc1 (centres undefined) | 101% (inactive)
66 | C=CCN(C(=O)Nc1ccc2oc(C)nc2c1)c1ccccc1 | 78.7% (inactive)
67 | COc1ccc(C2CC(=O)Nc3cc(C)c(C)cc32)c(OC)c1OC (centres undefined) | 78.6% (inactive)
68 | CCSc1nc(-c2ccc(OC)cc2)cc(-c2ccc(OC)cc2)c1C#N | 88% (inactive)
69 | COc1ccc(N2CCN(C(=O)CSc3ncnc4c3cnn4-c3ccc(OC)cc3)CC2)cc1 | 89.9% (inactive)
70 | CCC(c1nnnn1C(C)(C)C)N(Cc1cc2cccc(C)c2n2nnnc12)C1CCCC1 (centres undefined) | 78.9% (inactive)
71 | COc1ccc(-c2nnc(SCC(=O)c3ccc4c(c3)OCCO4)o2)cc1 | 102% (inactive)
72 | O=C1C(Cl)=C(N2CCOCC2)C(=O)N1c1ccccc1 | 86.6% (inactive)

Row | SMILES | viability
73 | O=C(Nc1ccccc1)Nc1ccccc1C(=O)NCc1ccco1 | 99.2% (inactive)
74 | CCC(C(=O)NCc1ccc(OC)cc1)n1nc(C)n2c(cc3occc32)c1=O (centres undefined) | 80.3% (inactive)
75 | Nc1ccc(-c2nnc(-c3ccc(-c4ccccc4)cc3)o2)cc1 | 55% (inactive)
76 | COc1ccc2oc(=O)c(C(=O)N3CCN(c4ccccc4F)CC3)cc2c1 | 108% (inactive)
77 | COc1ccc(C(=O)n2nc(-c3ccc(Cl)cc3)nc2N)cc1OC | 83.9% (inactive)
78 | Cc1ccccc1N1CCN(CCCOc2ccc3c(C)cc(=O)oc3c2)CC1 | 58.7% (inactive)
79 | CCOC(=O)c1sc(NC(=O)c2ccncc2)nc1C | 96.2% (inactive)
80 | COc1ccc(-n2nnnc2SCC(=O)c2ccc(OC)c(OC)c2)cc1 | 92% (inactive)
81 | CCC(c1nnnn1Cc1ccco1)N(CCc1ccccc1)Cc1cc2cccc(C)c2[nH]c1=O (centres undefined) | 67.3% (inactive)
82 | Cc1ccc(C)c(N2C(=O)CS/C2=N\NC(=O)c2ccccc2Cl)c1 | 101% (inactive)
83 | CN(Cc1ccccc1)C(=O)CCNC(=O)Cn1cnc2ccccc2c1=O | 93.7% (inactive)
84 | COc1cc2c(cc1OC)C(C(=O)NCc1ccco1)C1c3ccccc3CCN1C2=O (centres undefined) | 92.7% (inactive)
85 | CCOn1c(SC(C)C)nc2ccccc2c1=O | 103% (inactive)
86 | O=C(CSc1nnc(-c2cccnc2)n1CCc1ccccc1)NCc1ccccc1 | 89.6% (inactive)
87 | COc1ccc(S(=O)(=O)NCc2ccc(C(=O)N(C)Cc3ccco3)cc2)cc1 | 76.5% (inactive)
88 | CCCCOc1ccc(CSC(=N)N)cc1[N+](=O)[O-] | 5.08% (active)
89 | O=C(Cn1c(=O)sc2ccccc21)Nc1nc2c(s1)CCCC2 | 63.2% (inactive)
90 | N#CCSc1nc2ccccc2c(=O)n1-c1ccccc1 | 77% (inactive)
91 | CCC(c1nnnn1Cc1ccco1)N(CCc1ccccc1)Cc1cc2ccc(OC)cc2[nH]c1=O (centres undefined) | 23.2% (active)
92 | O=C1CC(C(F)(F)C(F)(F)C(F)(F)C(F)(F)F)=Nc2ccccc2N1 | 92.7% (inactive)
93 | CC(C)OC(=O)c1c(NC(=O)c2ccco2)sc2c1CCCC2 | 109% (inactive)
94 | Cc1cc2c(c(=O)n1Cc1ccco1)C(c1ccccc1)C(C#N)=C(N)O2 (centres undefined) | 70% (inactive)
